Screens (PubChem)
ADAM10 inh – ADAM10 inhibition, QFRET primary screen | O14672 | recombinant ADAM10, EDANS/DABCYL FRET peptide cleavage, 3 h | inhibition, % at 7 µM | 370,000 tested, 0.62% active;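 active = inhibition above a per-campaign cutoff equal to the mean of compounds falling between control-based bounds plus 3 SD, cut at about 20% in these data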;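 note: 0% = DMSO wells while the 100% control is not disclosed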
Target sequence (O14672 214-748 limits assumed): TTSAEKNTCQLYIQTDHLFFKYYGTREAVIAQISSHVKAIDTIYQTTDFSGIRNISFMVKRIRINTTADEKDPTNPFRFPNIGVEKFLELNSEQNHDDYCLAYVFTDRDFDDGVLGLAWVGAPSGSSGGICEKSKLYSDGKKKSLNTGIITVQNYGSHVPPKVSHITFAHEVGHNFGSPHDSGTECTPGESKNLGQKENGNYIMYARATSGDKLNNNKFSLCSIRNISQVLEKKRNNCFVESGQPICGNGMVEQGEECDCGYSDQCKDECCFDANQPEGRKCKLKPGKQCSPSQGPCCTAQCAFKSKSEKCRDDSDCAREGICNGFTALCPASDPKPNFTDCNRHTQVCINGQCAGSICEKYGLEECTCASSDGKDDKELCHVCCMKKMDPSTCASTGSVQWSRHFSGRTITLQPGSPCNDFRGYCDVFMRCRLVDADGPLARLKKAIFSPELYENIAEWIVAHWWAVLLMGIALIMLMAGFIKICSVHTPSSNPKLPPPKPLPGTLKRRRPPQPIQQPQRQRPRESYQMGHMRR
NPR1 activator – GC-A (human) enzyme activation. HEK293 GC-A cells, cGMP TR-FRET, EC30 ANP; 0% at EC30 ANP, 100% saturating ANP. activation, % at 10 µM. 370,000 tested, 0.14% active. AID 1671463; in the data active = activation above about 40%
GC-B act – GC-B (human) receptor activation; HEK293-GC-B cells, CNP EC30, cGMP TR-FRET; 0% at EC30 CNP, 100% saturating CNP; AID 1920062; 370,000 tested, 0.11% active; P20594; activation, % at 10 µM;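 active = activation at 10 µM reaching about 35% in either raw or pattern-adjusted values, limit read from the data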
ADAM17 inh – inhibits human ADAM17. 370,000 tested, 0.83% active. inhibition, % at 6.95 µM. P78536. recombinant ADAM17, EDANS/DABCYL FRET peptide cleavage;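 active = inhibition above the mean of compounds lying between control limits plus 3 SD, set per campaign, cut at about 8.5% in these data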;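 note: 0% = DMSO-only wells as the low control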
ADAM10 confirm – confirmation of inhibitors of human ADAM10 | shares compounds with ADAM10 inh | ADAM10 QFRET peptide cleavage, EDANS fluorescence | inhibition, % at 6.95 µM | 2,100 tested, 1% active;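 active = inhibition above about 20% chosen separately for each screening run, limit read from the data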;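 note: 0% = DMSO wells and 100% = marimastat wells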
ADAM17 counter – ADAM17 inhibition, counter-screen for ADAM10 exosite hits. shares compounds with ADAM10 inh. ADAM17 QFRET peptide cleavage, EDANS fluorescence. inhibition, % at 6.95 µM. 2,100 tested, 0.5% active. AID 743214;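 active = mean triplicate inhibition above the solvent-only control wells' mean plus 3 SD, cut at about 12% in these data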;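 note: 0% = DMSO wells and 100% = marimastat wells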
ADAM10 ctr – inhibits human ADAM10 in ADAM17 exosite counter-screen | shares compounds with ADAM17 inh | recombinant ADAM10, EDANS/DABCYL FRET peptide cleavage, 3 h | inhibition, % at 6.95 µM | 2,900 tested, 47% active;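 active = mean inhibition over the triplicate runs exceeds the activity threshold set in the earlier primary screen, cut at about 20% in these data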;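 note: 0% = DMSO wells and 100% = marimastat wells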
ADAM17 confirm – confirmation of inhibitors of human ADAM17. shares compounds with ADAM17 inh. recombinant ADAM17, EDANS/DABCYL QFRET peptide cleavage. inhibition, % at 6.95 µM. 2,900 tested, 65% active. AID 743257;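 active = mean inhibition across replicates above the hit cutoff set in the primary screen, cut at about 8.5% in these data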;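 note: 0% = DMSO wells and 100% = marimastat wells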
The depositor's hits bear a star. Sampled rows, rich in hits. Any-hit rate of the full collection: about 1.3%.

Results for C[C@H](CO)N1C[C@H](C)[C@@H](CN(C)S(=O)(=O)c2ccccc2)Oc2ccc(NC(=O)Nc3ccc(C(F)(F)F)cc3)cc2C1=O ?
ADAM10 inh: 33.3*; NPR1 activator: 1.7; GC-B act: -2.4; ADAM17 inh: 8.8*; ADAM10 confirm: 8.5; ADAM17 counter: 2.0; ADAM10 ctr: 40.2*; ADAM17 confirm: 24.1*

What do the screens show for `O=C(Nc1cc(Cl)ccc1O)C1CC(c2c(F)cccc2Cl)=NO1` (centres undefined)?
ADAM10 inh: 25.9*; NPR1 activator: -1.6; GC-B act: -5.3; ADAM17 inh: 9.6*; ADAM10 confirm: 8.9; ADAM17 counter: 3.6; ADAM10 ctr: 18.8; ADAM17 confirm: 11.7*

How did Clc1ccc(-c2[nH]ncc2N=Nc2ccccc2)cc1 do in these assays?
ADAM10 inh: 21.6*; NPR1 activator: 1.4; GC-B act: -9.0; ADAM17 inh: 10.3*; ADAM10 confirm: 8.6; ADAM17 counter: 3.2; ADAM10 ctr: 14.5; ADAM17 confirm: 10.4*

How did O=C(COc1ccc(Cl)cc1Cl)N1CCCN(C(=O)COc2ccc(Cl)cc2Cl)CC1 do in these assays?
ADAM10 inh: 25.4*; NPR1 activator: -20.1; GC-B act: -6.3; ADAM17 inh: 9.8*; ADAM10 confirm: 4.0; ADAM17 counter: 0.9; ADAM10 ctr: 19.5; ADAM17 confirm: 9.2*

How did O=C(Nc1ccc(C(F)(F)F)cc1)c1cc(S(=O)(=O)NCC2COc3ccccc3O2)ccc1F (centres undefined) do in these assays?
ADAM10 inh: 25.3*; NPR1 activator: -7.1; GC-B act: -0.1; ADAM17 inh: 12.6*; ADAM10 confirm: 5.5; ADAM17 counter: 2.0; ADAM10 ctr: 50.6*; ADAM17 confirm: 23.6*

What do the screens show for `C=C(C)COc1ccc(-c2n[nH]c(C)c2-c2ccc(OC)cc2)c(O)c1`?
ADAM10 inh: 31.0*; NPR1 activator: 2.2; GC-B act: 7.1; ADAM17 inh: 13.5*; ADAM10 confirm: 13.0; ADAM17 counter: 4.1; ADAM10 ctr: 34.1*; ADAM17 confirm: 17.0*

How did COc1cc(CN(C2CCCCC2C)S(=O)(=O)c2ccc(S(=O)(=O)NC3CC3)cc2)cc(OC)c1OC (centres undefined) do in these assays?
ADAM10 inh: 10.5; NPR1 activator: -0.9; GC-B act: 0.5; ADAM17 inh: 3.1

How did Clc1ccc(CSc2nnc(CNc3cccc(Cl)c3)o2)cc1 do in these assays?
ADAM10 inh: 19.8*; NPR1 activator: -6.0; GC-B act: -6.0; ADAM17 inh: 5.0; ADAM10 confirm: 5.8; ADAM17 counter: 2.2

Results for CN(C)C(=O)C[C@@H]1C=C[C@@H](NC(=O)C2CCC2)[C@@H](CO)O1 ?
ADAM10 inh: -16.8; NPR1 activator: 0.0; GC-B act: 0.0; ADAM17 inh: -3.4

How did COc1cccc(C2Nc3ccccc3C(=O)N2Cc2ccccc2)c1 (centres undefined) do in these assays?
ADAM10 inh: inactive; NPR1 activator: -7.8; GC-B act: -8.4; ADAM17 inh: -272.8

Results for O=C(Cc1ccccc1)NC1CCCc2c1cnn2-c1ccc(F)cc1F (centres undefined) ?
ADAM10 inh: -6.2; NPR1 activator: 0.9; GC-B act: 2.1; ADAM17 inh: -1.9

What do the screens show for `C=CCC[C@@H](Cc1ccc(F)cc1)C(=O)OC[C@H](Cc1c[nH]c2ccccc12)NC(=O)[C@@H](CC=C)CC(=O)N[C@@H](CO)Cc1ccccc1`?
ADAM10 inh: 16.2; NPR1 activator: 0.0; GC-B act: 0.6; ADAM17 inh: 7.8

How did C=CCC[C@H](Cc1ccc(F)cc1)C(=O)OC[C@H](Cc1c[nH]c2ccccc12)NC(=O)[C@H](CC=C)CC(=O)N(CCO)Cc1ccccc1 do in these assays?
ADAM10 inh: 24.4*; NPR1 activator: -1.1; GC-B act: 0.2; ADAM17 inh: 11.9*; ADAM10 confirm: 17.0; ADAM17 counter: 5.0; ADAM10 ctr: 36.2*; ADAM17 confirm: 17.6*

How did CCN(CC(=O)NCc1cccs1)C(=O)c1ccc(-c2ccc(F)cc2)o1 do in these assays?
ADAM10 inh: -23.0; NPR1 activator: -1.8; GC-B act: -2.5; ADAM17 inh: -5.0

What do the screens show for `Cc1sc2ncnc(N3CCC(C(=O)N(C)CC(=O)Nc4cccc(F)c4)CC3)c2c1C`?
ADAM10 inh: -2.1; NPR1 activator: 3.6; GC-B act: 9.0; ADAM17 inh: -1.3

How did Cc1ccc(S(=O)(=O)Nc2cc(=O)[nH]c(SCC(=O)Nc3cccc(C(F)(F)F)c3)n2)cc1 do in these assays?
ADAM10 inh: 3.8; NPR1 activator: 1.5; GC-B act: 2.1; ADAM17 inh: -0.8

What do the screens show for `Cc1cc(F)ccc1C(O)c1ncc(-c2ccc(Oc3ccccc3)cc2)[nH]1` (centres undefined)?
ADAM10 inh: 29.5*; NPR1 activator: 4.2; GC-B act: 5.5; ADAM17 inh: 11.8*; ADAM10 confirm: 6.0; ADAM17 counter: 2.3; ADAM10 ctr: 19.9*; ADAM17 confirm: 14.2*

Results for O=C(Nc1ccc(N2CCCC2)c(S(=O)(=O)Nc2cccc(C(F)(F)F)c2)c1)c1cccs1 ?
ADAM10 inh: 27.6*; NPR1 activator: -1.2; GC-B act: 4.0; ADAM17 inh: 15.1*; ADAM10 confirm: 15.3; ADAM17 counter: 5.0; ADAM10 ctr: 41.6*; ADAM17 confirm: 23.8*

What do the screens show for `O=C(O)CCC(=O)Nc1cccc2cccnc12`?
ADAM10 inh: -10.4; NPR1 activator: 6.7; GC-B act: -5.4; ADAM17 inh: -0.7

Results for COc1ccc(CN(CC#Cc2ccc(C)cc2)C(N)=NC(=O)CCc2ccccc2)c(OC)c1 ?
ADAM10 inh: 12.7; NPR1 activator: -3.3; GC-B act: 7.0; ADAM17 inh: 6.3

What do the screens show for `COc1ccc(/C=C(/C(=O)Nc2ccccc2C(=O)NC(C)C)c2ccccc2)cc1`?
ADAM10 inh: 20.1*; NPR1 activator: -2.9; GC-B act: 3.9; ADAM17 inh: 9.6*; ADAM10 confirm: 9.6; ADAM17 counter: 2.5; ADAM10 ctr: 14.8; ADAM17 confirm: 8.5
